This passage reports growth results from PubChem BioAssay (NCI).

Test systems include HCT-15 colon; HT29 colon; SNB-75 CNS; SNB-19 CNS; U251 CNS; PC-3 prostate; SK-MEL-5 melanoma; LOX IMVI melanoma; SK-MEL-28 melanoma; SK-MEL-2 melanoma; EKVX NSCLC; SN12C renal; UO-31 renal; TK-10 renal; ACHN renal; CAKI-1 renal; A498 renal; CCRF-CEM leukemia; MOLT-4 leukemia.
Holding throughout (assay): NCI-60 one-dose screen, 48 h (100 = growth as untreated, 0 = no growth, -100 = all killed)
Common to all, as to conditions: 10 µM unless noted

Compounds without any hit were thinned out: in the full panel of roughly 83,000, 20% have a hit.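 The test compound was applied at a single concentration to cells in 96-well plates for 48 hours, and percent growth was recorded.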 A number with no mark means an inactive call. The source made the active and inactive calls. Rule for the calls: active = growth percent below 10; inactive = the rest.

Consider `CNC(=O)Nc1ccc(-c2ccc3ncnc(Nc4cccc(Cl)c4)c3c2)cc1`, for which the growth in the experiment with HCT-15 colon was 45.9%; with HT29 colon, 29%; in the experiment with SNB-75 CNS, 54.6%; in the experiment on SNB-19 CNS, 69.6%; in the experiment on U251 CNS, 54.9%; in the experiment with PC-3 prostate, 45.1%. Besides, the growth with SK-MEL-5 melanoma was 56.1%; in the experiment with LOX IMVI melanoma, 60.8%; in the experiment on SK-MEL-28 melanoma, 58.9%; in the experiment with SK-MEL-2 melanoma, 65.9%; in the experiment with EKVX NSCLC it was 2% (active); with SN12C renal, 62.3%. For the same molecule, the growth in the experiment with UO-31 renal was 46.5%; in the experiment on TK-10 renal, -3.72% (active); with ACHN renal it was 34.2%; in the experiment with CAKI-1 renal it was 32.1%; in the experiment with A498 renal, -8.06% (active); with CCRF-CEM leukemia it was 44.5%. In addition, the growth in the experiment on MOLT-4 leukemia is 36.7%.

On to `CCn1cc(Cc2cc(C(=O)Nc3cc4cc(OC)c(OC)cc4c(C)n3)ccc2Cl)cn1`, for which the growth is 19.3% with HCT-15 colon; 2.56% (active) in the experiment on HT29 colon; 36% in the experiment with SNB-75 CNS; 44.7% with SNB-19 CNS; 48.3% with U251 CNS; 29.2% in the experiment with PC-3 prostate. Besides, the growth in the experiment with SK-MEL-5 melanoma is 13.3%; in the experiment with LOX IMVI melanoma it was 5.28% (active); with SK-MEL-28 melanoma, 35%; with SK-MEL-2 melanoma, 42%; in the experiment with EKVX NSCLC, 47.2%; in the experiment on UO-31 renal it was 35%. In addition, the growth in the experiment with TK-10 renal was 73.7%; with ACHN renal it was 15.7%; in the experiment on CAKI-1 renal, 47.8%; in the experiment with A498 renal, 44.4%; with CCRF-CEM leukemia, 22.4%; in the experiment with MOLT-4 leukemia, 42.6%.

With `Cn1cc(-c2csc(-c3cn(C)c4ccccc34)n2)c2cnccc21`, the growth is -35.9% (active) in the experiment with HCT-15 colon; 4.26% (active) in the experiment with HT29 colon; 104% in the experiment on SNB-75 CNS; 52.2% in the experiment on SNB-19 CNS; -48.7% (active) in the experiment with U251 CNS; 54.8% in the experiment with PC-3 prostate. For the same molecule, the growth is -76.2% (active) in the experiment with SK-MEL-5 melanoma; -87.5% (active) with LOX IMVI melanoma; -92.9% (active) in the experiment with SK-MEL-28 melanoma; 107% with SK-MEL-2 melanoma; 16.8% in the experiment with EKVX NSCLC; 67.8% with SN12C renal. The growth was -48.1% (active) in the experiment with UO-31 renal; 66.7% with TK-10 renal; -61.4% (active) in the experiment with ACHN renal; -6.15% (active) with CAKI-1 renal; 85.2% in the experiment with A498 renal; 0.781% (active) with CCRF-CEM leukemia. The growth with MOLT-4 leukemia was 5.42% (active).

Consider `NS(=O)(=O)c1ccc(C(=O)NN2C(=O)c3ccccc3C2=O)cc1`, for which the growth in the experiment on HCT-15 colon is 107%; with HT29 colon, 111%; in the experiment on SNB-75 CNS it was 74.8%; in the experiment on SNB-19 CNS it was 102%; with U251 CNS, 106%; with PC-3 prostate, 105%. Moreover, the growth in the experiment with SK-MEL-5 melanoma is 103%; in the experiment with LOX IMVI melanoma it was 103%; in the experiment on SK-MEL-28 melanoma it was 113%; with SK-MEL-2 melanoma it was 116%; in the experiment with EKVX NSCLC it was 105%; with SN12C renal, 104%. Further, the growth in the experiment with UO-31 renal is 89.9%; in the experiment on TK-10 renal, 103%; in the experiment with ACHN renal, 112%; in the experiment with CAKI-1 renal it was 94%; with A498 renal, 73.3%; in the experiment on CCRF-CEM leukemia, 107%. Besides, in the experiment on MOLT-4 leukemia, the growth is 107%.

On to `COc1ccc2c(c1)C(C)Cc1c(ncnc1-n1cnc3cc(C)ccc31)N2C` (stereo not given), for which the growth is 13.2% with HCT-15 colon; 5.82% (active) in the experiment on HT29 colon; 63.3% in the experiment on SNB-75 CNS; 33.5% in the experiment on SNB-19 CNS; 18.5% in the experiment with U251 CNS; 24.7% in the experiment on PC-3 prostate. In addition, the growth with SK-MEL-5 melanoma is -14.1% (active); with LOX IMVI melanoma, 21.9%; in the experiment on SK-MEL-28 melanoma, 64.3%; in the experiment on SK-MEL-2 melanoma, 47.4%; in the experiment with EKVX NSCLC, 40.3%; with SN12C renal it was 30.1%. Moreover, the growth with UO-31 renal is 43.5%; in the experiment with TK-10 renal, 53.6%; in the experiment with ACHN renal, 29%; with CAKI-1 renal, 23.2%; in the experiment with A498 renal it was 6.42% (active); in the experiment with CCRF-CEM leukemia it was 7.96% (active). The growth in the experiment with MOLT-4 leukemia is 11%.

In the case of `CCOc1ccc(NC(=O)Nc2ccc(OCC)cc2)cc1`, the growth in the experiment with HCT-15 colon was 106%; in the experiment with HT29 colon, 107%; in the experiment on SNB-75 CNS, 106%; in the experiment with SNB-19 CNS, 107%; with U251 CNS, 99.8%; in the experiment with PC-3 prostate, 100%. The growth with SK-MEL-5 melanoma is 104%; with LOX IMVI melanoma it was 98.3%; in the experiment on SK-MEL-28 melanoma it was 101%; in the experiment on SK-MEL-2 melanoma, 121%; with EKVX NSCLC, 108%; with UO-31 renal, 95.2%. The growth is 107% in the experiment on TK-10 renal; 116% with ACHN renal; 103% with CAKI-1 renal; 104% in the experiment on A498 renal; 107% in the experiment with CCRF-CEM leukemia; 99.3% in the experiment on MOLT-4 leukemia.

Turning to `CCOC(=O)NCCCC(=O)NCCc1ccccc1`, the growth in the experiment with HCT-15 colon is 118%; in the experiment with HT29 colon, 110%; in the experiment on SNB-75 CNS, 109%; in the experiment with SNB-19 CNS, 108%; in the experiment on U251 CNS, 99.6%; with PC-3 prostate, 99.5%. The growth was 99.8% in the experiment with SK-MEL-5 melanoma; 94.2% in the experiment with LOX IMVI melanoma; 114% with SK-MEL-28 melanoma; 110% with SK-MEL-2 melanoma; 112% in the experiment on EKVX NSCLC; 106% in the experiment with SN12C renal. The growth with UO-31 renal is 90.3%; in the experiment on TK-10 renal, 104%; in the experiment on ACHN renal it was 111%; in the experiment with CAKI-1 renal, 99.5%; in the experiment on A498 renal it was 106%; in the experiment with CCRF-CEM leukemia, 108%. For the same molecule, in the experiment with MOLT-4 leukemia, the growth was 101%.

For the molecule `COC(=O)[C@]1(C)CCC[C@]2(C)[C@H]3C[C@@H]4[C@H]5[C@@H]6CC/C(=N\OCC/C(N)=N/O)[C@H]5[C@@]3(CC[C@H]21)CC4(C(C)C)O6`, the growth in the experiment on HCT-15 colon was 36.6%; in the experiment with HT29 colon, 74.2%; with SNB-75 CNS, 66.9%; with SNB-19 CNS it was 89.4%; in the experiment on U251 CNS it was 68.4%; with PC-3 prostate, 47.5%. Further, the growth was 73.2% in the experiment with SK-MEL-5 melanoma; 69% in the experiment on LOX IMVI melanoma; 88.9% with SK-MEL-28 melanoma; 85.8% with SK-MEL-2 melanoma; 62.5% in the experiment on EKVX NSCLC; 63.4% in the experiment with SN12C renal. Also, the growth in the experiment on UO-31 renal is 50.1%; in the experiment with TK-10 renal, 84.9%; in the experiment on ACHN renal it was 68.4%; with CAKI-1 renal, 65.1%; with A498 renal, 82.4%; in the experiment on CCRF-CEM leukemia, 18.9%. Also, the growth in the experiment with MOLT-4 leukemia is 28%.
